Results on twelve compounds are retold here after the supplement of paper PMC10037445.

SMILES strings stand for the structures. In all, about 2,900 compounds were measured (“NF-kB SEAP reporter activity, fold change vs agonist alone”: median about 0.99, highest 2% from about 2.6 on). The sample as a whole holds a higher share of the highest values than the screen did.

Assay [1] deals with RAW-Dual. The assay can be described thus: NF-kB SEAP reporter activity, fold change vs agonist alone; cytotoxicity flag (confluency mask): not cytotoxic; higher = enhanced NF-kB activity. The procedure, abridged:
(§1)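 Supernatant from RAW-Dual macrophages was read after 20 hours for IRF by QuantiLuc luminescence and for NF-κB by QuantiBlue absorbance at 620 nm. The cells (50,000 cells/well in DMEM, 384-well plates, 37 °C, 5% CO2) had received 50 nL of library stock by pin tool and, 1 h later, a PRR agonist. Reporter activity is expressed relative to agonist-alone wells as fold change, and wells were flagged cytotoxic if IncuCyte confluency was under 70% of agonist controls in both mask sets.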

Assay [2] has as its system RAW-Dual. The assay can be described thus: NF-kB SEAP reporter activity, fold change vs agonist alone; higher = enhanced NF-kB activity. Particulars: library stock concentration (final ~1000-fold dilution): 10 mM. The procedure, abridged: as §1
For assay [3], the system named is RAW-Dual. The assay can be described thus: NF-kB SEAP reporter activity, fold change vs agonist alone; cytotoxicity flag (confluency mask): cytotoxic (confluency <70% of control); higher = enhanced NF-kB activity. The procedure, abridged: as §1
[4] abbreviates: agonist: ODN 1826 (TLR9) 0.5 ug/mL.
The mark [5] stands for this setting: agonist: Pam2CSK4 (TLR2/6) 0.1 ug/mL.
Setting [6] is: agonist: Pam3CSK4 (TLR2/1) 0.1 ug/mL.
Setting [7] is: cytotoxicity flag (confluency mask): not cytotoxic, agonist: Imiquimod (TLR7) […].
Where [8] appears, read: cytotoxicity flag (confluency mask): not cytotoxic, agonist: MPLA (TLR4) […].
The mark [9] stands for this setting: cytotoxicity flag (confluency mask): cytotoxic (confluency <70% of control), agonist: Imiquimod (TLR7) […].
[10] abbreviates: cytotoxicity flag (confluency mask): cytotoxic (confluency <70% of control), agonist: MPLA (TLR4) […].

On to `C#Cc1cccc(Nc2ncnc3cc(OCCOC)c(OCCOC)cc23)c1` (library stock concentration (final ~1000-fold dilution): 10 mM), for which the “NF-kB SEAP reporter activity” value in the assay on RAW-Dual [1] (agonist: LPS (TLR4) 0.1 ug/mL) came to 4.68; with RAW-Dual [1] (setting [4]), 1.33; in the assay on RAW-Dual [1] (setting [5]), 0.887; in the assay on RAW-Dual [1] (setting [6]), 0.935.

Take `COc1cc2ncnc(Nc3cc(Br)c(O)c(Br)c3)c2cc1OC`: the figures for the “NF-kB SEAP reporter activity” value with RAW-Dual [2] (setting [7]) and with RAW-Dual [2] (setting [8]) were 0.787 and 1.53, respectively.

Turning to `NS(=O)(=O)OC[C@H]1C[C@@H](Nc2ccnc3cc(-c4cccc(SC(F)(F)F)c4)nn23)[C@H](O)[C@@H]1O`, the “NF-kB SEAP reporter activity” value in the assay on RAW-Dual [2] (setting [9]) was determined as 0.145; in the assay with RAW-Dual [2] (setting [10]), 0.255.

Consider `NS(=O)(=O)OC[C@H]1C[C@@H](Nc2ccnc3cc(-c4cccc(SC(F)(F)F)c4)nn23)[C@H](O)[C@@H]1O` (library stock concentration (final ~1000-fold dilution): 10 mM), for which the “NF-kB SEAP reporter activity” value with RAW-Dual [3] (agonist: LPS (TLR4) 0.1 ug/mL) is 0.308; with RAW-Dual [3] (setting [4]), 0.19; in the assay on RAW-Dual [3] (setting [5]), 0.0814; with RAW-Dual [3] (setting [6]) it was 0.152.

On to `CCNC(=O)[C@]12CCC(C)(C)C[C@H]1[C@H]1C(=O)C=C3[C@@]4(C)C=C(C#N)C(=O)C(C)(C)[C@@H]4CC[C@@]3(C)[C@]1(C)CC2` (library stock concentration (final ~1000-fold dilution): 10 mM), for which the “NF-kB SEAP reporter activity” value turned out to be 0.324 in the assay on RAW-Dual [1] (agonist: LPS (TLR4) 0.1 ug/mL), 0.193 with RAW-Dual [1] (setting [4]), 0.0804 in the assay with RAW-Dual [1] (setting [5]) and 0.173 in the assay with RAW-Dual [1] (setting [6]).

As to `CCNC(=O)[C@]12CCC(C)(C)C[C@H]1[C@H]1C(=O)C=C3[C@@]4(C)C=C(C#N)C(=O)C(C)(C)[C@@H]4CC[C@@]3(C)[C@]1(C)CC2`, the “NF-kB SEAP reporter activity” value in the assay with RAW-Dual [2] (setting [7]) worked out at 0.15; with RAW-Dual [2] (setting [8]), 0.256.

As for `CC(O)C(=O)O.CN1CCN(c2ccc3nc(-c4c(N)c5c(F)cccc5[nH]c4=O)[nH]c3c2)CC1` (library stock concentration (final ~1000-fold dilution): 10 mM), the “NF-kB SEAP reporter activity” value in the assay on RAW-Dual [3] (agonist: LPS (TLR4) 0.1 ug/mL) was determined as 0.341; with RAW-Dual [3] (setting [4]), 0.18; in the assay with RAW-Dual [3] (setting [5]), 0.15; in the assay with RAW-Dual [3] (setting [6]), 0.219.

For the compound `CC(O)C(=O)O.CN1CCN(c2ccc3nc(-c4c(N)c5c(F)cccc5[nH]c4=O)[nH]c3c2)CC1`, the “NF-kB SEAP reporter activity” value with RAW-Dual [2] (setting [9]) was 0.335; in the assay with RAW-Dual [2] (setting [10]), 0.591.

Turning to `C=C(CC(=O)OCCCCCCCC)C(=O)O` (library stock concentration (final ~1000-fold dilution): 10 mM), the “NF-kB SEAP reporter activity” value was 0.76 with RAW-Dual [1] (agonist: LPS (TLR4) 0.1 ug/mL), 0.641 in the assay on RAW-Dual [1] (setting [4]), 0.455 with RAW-Dual [1] (setting [5]) and 0.645 with RAW-Dual [1] (setting [6]).

`C=C(CC(=O)OCCCCCCCC)C(=O)O`: the figures for the “NF-kB SEAP reporter activity” value with RAW-Dual [2] (setting [7]) and in the assay with RAW-Dual [2] (setting [8]) were 0.711 and 0.955, respectively.

`NCC(O)(c1ccc(Cl)cc1)c1ccc(-c2cn[nH]c2)cc1` (stereo unspecified) (library stock concentration (final ~1000-fold dilution): 10 mM): the “NF-kB SEAP reporter activity” value stood at 0.342 in the assay with RAW-Dual [1] (agonist: LPS (TLR4) 0.1 ug/mL), 0.435 in the assay with RAW-Dual [1] (setting [4]), 0.236 in the assay on RAW-Dual [1] (setting [5]) and 0.327 in the assay with RAW-Dual [1] (setting [6]).

As for `NCC(O)(c1ccc(Cl)cc1)c1ccc(-c2cn[nH]c2)cc1` (stereo unspecified), the “NF-kB SEAP reporter activity” value with RAW-Dual [2] (setting [7]) came out at 0.966; in the assay on RAW-Dual [2] (setting [8]), 0.527.
